PubChem BioAssay (NCI)
About 83,000 compounds went through this panel and 20% of them were active in at least one assay; those are over-represented in the sample as a whole.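 Each cell line was grown in a 96-well plate and treated with one concentration of compound for 48 hours. Values below 10 were considered active.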 Unmarked numbers belong to inactive results.

Test system: HCT-15 colon
Assay: NCI-60 one-dose screen, 48 h (100 = growth as untreated, 0 = no growth, -100 = all killed)
Conditions: 10 µM unless noted

SMILES | growth [%]
Nc1ncnc2c1ncn2C1OC(COC(c2ccccc2)(c2ccccc2)c2ccccc2)C(O)C1O (stereo not drawn) | 98.2
O=C(Nc1ccc(-n2cc(-c3ccncc3)c(-c3ccc(O)c(Cl)c3)n2)cc1)c1cc(C(F)(F)F)cc(C(F)(F)F)c1 | 34.6
CN1C(=O)C2(SCC(C(=O)NCC(=O)OC(C)(C)C)N2C(=O)C2CCCCC2)c2ccccc21 (stereo not drawn) | 96.6
CCC1S/C(=N\N=C(/C)c2cc3ccccc3o2)N(c2ccccc2)C1=O (stereo not drawn) | 107
CC(C)(C)OC(=O)NCc1cccc(N=C=S)c1 | 38.9
CCOc1ccc(NC(=O)Nc2cc(C(C)C)ccc2C)cc1 | 83.3
O=C(NCCNc1nccc(-c2c(-c3cccc(O)c3)nc3sccn23)n1)Nc1cccc(C(F)(F)F)c1 | 84.7
C=C1c2c(Cl)ccc(O)c2C(O)=C2C(=O)[C@]3(O)C(O)=C(C(N)=O)C(=O)[C@@H](N(C)C)[C@@H]3[C@@H](O)[C@H]12 | 13.7
CCN(CC)CCN1C(=O)c2c(c3c4ccccc4[nH]c3c3[nH]c4ccccc4c23)C1=O | 59.4
O=C1OC(c2ccc(-c3ccccc3)cc2)=C/C1=C/C=C/c1ccccc1 | 109
O=[N+]([O-])c1ccc(NS(=O)(=O)c2cc(Cl)ccc2Cl)c2ccccc12 | 54.2
O=C(NCCNc1nccc(-c2c(-c3cccc(O)c3)nc3sccn23)n1)c1ccccc1 | 88.4
NS(=O)(=O)c1ccc(CCN2C(=O)/C(=C\c3ccc(Cl)cc3)C=C2c2ccc(Oc3ccccc3)cc2)cc1 | 64.8
